Shown are actives, neighbours in structure and some others; about 1.1% of the full set was active somewhere.
CIT2 TOR yeast = alters CIT2-GFP fluorescence in TOR pathway yeast screen. S. cerevisiae CIT2-GFP strain, flow cytometry, 3 h; 100 means same as DMSO wells. GFP response vs DMSO, % at 10 µM. actives 0.065% (n = 320,000);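 active = GFP response relative to DMSO above a set limit, near the screen mean plus 3 SD, cut at about 150% in these data; inconclusive = Fewer than 70 cells measured for a yeast strain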;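 also: ratio of well median GFP fluorescence to mean of DMSO wells on the plate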
AGP1-GFP MLPCN = yeast TOR pathway AGP1-GFP modulation. S. cerevisiae AGP1-GFP multiplex flow cytometry, 3 h; GFP as percent of DMSO wells. GFP response vs DMSO, % at 10 µM. actives 0.02% (n = 320,000);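 active = GFP response relative to DMSO above a set limit, near screen average plus 3 SD, cut at about 150% in these data; inconclusive = fewer than 70 cells counted for the yeast strain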;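 also: median GFP channel fluorescence of the gated AGP1 strain per well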
LAP4 TOR yeast = alters LAP4-GFP fluorescence in TOR pathway yeast screen; actives 0.34% (n = 320,000); GFP response vs DMSO, % at 10 µM; S. cerevisiae LAP4-GFP multiplex, flow cytometry GFP, 3 h; median GFP as percent of DMSO wells; AID 2023;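 active = GFP response vs DMSO above a set limit, about the screen mean plus 3 SD, cut at about 150% in these data; inconclusive = under 70 cell events counted for the yeast strain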
VLA-4 inh = inhibition in a human VLA-4 binding assay. P13612. VLA-4 expressing cells, ligand binding flow cytometry. inhibition, % (about 7 µM as worked out from the volumes in the protocol). actives 0.2% (n = 330,000); in the data active = inhibition above about 50%
RPL19A TOR yeast = yeast TOR pathway RPL19A-GFP modulation. S. cerevisiae RPL19A-GFP strain, flow cytometry, 3 h; active compounds read low. percent response vs DMSO, % at 10 µM. actives 0.3% (n = 330,000). AID 2025;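 active = percent response vs DMSO below 50%; inconclusive = fewer than 70 events counted for the yeast strain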;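 also: median channel GFP fluorescence of the barcoded RPL19A-GFP strain; ratio of sample median GFP to plate DMSO average so 100% = DMSO; lower means less RPL19A-GFP as with rapamycin TOR inhibition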
MEP2 TOR yeast = modulators of TOR pathway MEP2-GFP in S. cerevisiae; S. cerevisiae MEP2-GFP strain, flow cytometry GFP, 3 h; 100% = DMSO control level; GFP response vs DMSO, % at 10 µM; actives 0.51% (n = 330,000); AID 2016;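 active = GFP response versus DMSO above a set limit, roughly screen mean plus 3 SD, cut at about 180% in these data; inconclusive = fewer than 70 cells counted for a yeast strain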;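 also: median GFP fluorescence of the barcode-gated MEP2-GFP cells per well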
Starred values were filed as active, the others as inactive; i = inactive; ? = inconclusive; . = no result shown; + = active, no number; ! = not active in a repeat; [ ] = dose if it differs, or a comment.

SMILES	CIT2 TOR yeast	AGP1-GFP MLPCN	LAP4 TOR yeast	VLA-4 inh	RPL19A TOR yeast	MEP2 TOR yeast
CC(C)C(=O)N1CCN(c2ccccc2NC(=O)c2ccco2)CC1	?	?	88.5	-4.0	39.1*[may fluoresce violet]	292.4*[may fluoresce violet]
Cc1ccc(C(=O)N2CCN(c3ccc(N4CCOCC4)nn3)CC2)cc1	98.9	108.9	114.3	6.0	98.0	101.0
O=C(CNc1cccc(S(=O)(=O)N2CCOCC2)c1)Nc1ccccc1F	99.6	98.9	99.2	4.5	98.0	101.4
CC1CCN(C(=O)c2ccccc2NC(=O)c2cccc(S(=O)(=O)N(C)C)c2)CC1	101.6	100.3	99.2	17.3	99.3	95.7
Cc1nn(C)cc1C(C)NC(=O)c1cc(COc2ccc(F)c(F)c2)on1 (configuration not stated)	136.6	122.2	124.0	-111.3	85.5	201.8*
Cn1nnnc1SCC(=O)Nc1cc(S(=O)(=O)N2CCCCC2)ccc1Cl	94.2	95.8	97.1	-17.7	94.6	104.9
COc1ccc(N(CC(=O)N/N=C/c2ccc(OC)cc2OC)S(=O)(=O)c2ccccc2)cc1	98.1	96.2	87.4	13.3	98.8	94.0
CS/C(N)=N/N=C/c1ccc2c(c1)OCO2	132.3	147.5	154.9*	-3.6	76.5	336.8*
COc1ccc(-c2c(C(C)=O)c(C)nc3sc4c(=N)n(N)cnc4c23)cc1	109.8	113.0	105.9	-10.3	107.4	112.5
Cc1ccc(C(=O)Nc2ccc(N3CCOCC3)nc2N2CCOCC2)cc1	98.1	97.2	107.8	3.8	95.2	98.4
Brc1cc(Br)c2nc(-c3cccs3)ccc2c1	73.6	85.1	151.2*	-1.3	94.2	90.8
Cn1ccc(NC(=O)c2ccc(Cl)cc2)n1	+[may fluoresce green]	+[may fluoresce green]	+[may fluoresce green]	i	i	+[may fluoresce green]
O=C(Cc1ccc(-c2ccccc2)cc1)OCC(=O)N1CCCC1=O	78.9	87.5	163.2*	-6.9	92.1	95.2
Cc1csc(NC(=O)CSc2nnc(NC(=O)NC(C)(C)C)s2)n1	103.3	109.4	105.9	-5.0	98.8	111.4
Cc1cccc(C(C(=O)NC2CCCC2)N(C(=O)c2csnn2)C2CC2)c1 (configuration not stated)	94.5	94.4	84.0	0.2	102.5	98.7
Cc1ccc(CO/N=C/c2c(O)cc(C)oc2=O)cc1	98.1	89.0	163.5*	3.5	99.3	98.6
CN(CC(=O)Nc1sccc1C(N)=O)S(=O)(=O)c1ccc(Cl)cc1	96.5	94.5	96.8	-16.4	90.1	87.6
O=C(C1CC1)N1CCc2cc(S(=O)(=O)N3CCN(c4ccccc4)CC3)ccc21	?	?	79.5	3.7	14.3*[may fluoresce violet]	163.8
CN1CCc2c(sc(/N=C/c3c[nH]c4ccccc34)c2C(N)=O)C1	.	.	.	7.5	69.3	575.8*[may fluoresce violet]
Cc1ccccc1N1CC(C(=O)Nc2ccc(S(=O)(=O)N3CCCCC3)cc2)CC1=O (configuration not stated)	?	?	80.0	-8.9	60.6	278.8*[may fluoresce violet]
COc1ccc(-c2nnc3ccc(SC(C(C)=O)C(C)=O)nn23)cc1OC	94.5	94.6	97.3	6.7	101.3	102.3
COc1cc(/C=N/n2cnnc2)ccc1OCCOc1ccccc1	?	28.6	90.5	12.5	.	261.8*[may fluoresce violet]
CCCCN=C1CC(C)(C)CC(=O)/C1=C(/O)CCC	104.5	117.5	122.4	4.2	97.8	99.6
O=C(CNC(=O)c1ccccc1F)OCCOc1cccc(Cl)c1	89.3	108.7	122.1	3.1	99.4	98.3
COc1cc(Cn2nnc3ccccc32)cc(Br)c1O	96.3	82.4	85.4	18.8	87.0	87.2
SMILES	CIT2 TOR yeast	AGP1-GFP MLPCN	LAP4 TOR yeast	VLA-4 inh	RPL19A TOR yeast	MEP2 TOR yeast
Cc1ccc(N=Nc2ccc(O)c3ncccc23)cc1C	101.5	94.2	132.3	7.3	102.7	107.3
COc1ccc(NC(=O)CSCC(=O)N2CCN(C(=O)c3ccco3)CC2)cc1	104.1	109.2	111.5	1.0	105.5	104.8
CCCCn1cc(S(=O)(=O)c2ccccc2)c(=O)c2cc(C)ccc21	?	?	113.9	4.0	39.6*[may fluoresce violet]	258.3*[may fluoresce violet]
CCOc1cc(/C=N/Nc2nc(C)cc(=O)[nH]2)ccc1O	149.9	94.6	107.5	-8.1	106.8	186.9*
CC(C)CCC(=O)N1CCOC1=O	96.5	94.6	109.3	4.0	101.5	98.6
C[n+]1ccc(/C=C/c2c[nH]c3ccc(F)cc23)cc1	112.3	93.3	110.3	-148.2	102.9	139.6
Cc1ccc(C2OC34CCCCCC3C(C#N)(C(=N)O4)C2(C#N)C#N)cc1 (configuration not stated)	?	?	103.8	14.7	57.2	197.1*[may fluoresce violet]
Cc1ccc(S(=O)(=O)Nc2cc(Cl)c(O)c3ncccc23)cc1	103.2	98.7	154.0*	-11.8	103.2	97.3
COc1ccccc1NC(=O)c1cc(S(=O)(=O)NC2CCCC2)ccc1F	?	?	59.2	8.4	39.0*[may fluoresce violet]	266.3*[may fluoresce violet]
O=S(=O)(Nc1nc2ccccc2nc1Cl)c1ccc2ccccc2c1	87.6	86.6	122.4	7.7	105.4	185.1*
COc1ccc(OC)c(NC(=O)CCC(=O)Nc2nnc(C(C)C)s2)c1	104.1	106.6	102.3	7.6	101.0	98.7
O=c1c2c(-c3cccs3)csc2ncn1/N=C/c1ccccn1	82.6	100.0	155.7*	5.6	82.2	91.1
Cc1ccc(C(=O)Nc2nnc(S(=O)(=O)N3CCOCC3)s2)cc1	85.7	89.4	90.2	-0.8	90.7	92.8
Cc1cc(C)n2nc(CNS(=O)(=O)c3ccc([N+](=O)[O-])cc3)nc2n1	?	?	80.3	26.8	28.7*[may fluoresce violet]	130.3
CCN(CC(=O)Nc1cc(S(=O)(=O)N2CCCCC2)ccc1Cl)Cc1ccccc1	89.4	92.2	90.6	-1.9	89.8	96.5
COc1ccc2[nH]c(=O)c(CN(C(=O)c3cccnc3)c3ccccc3C)cc2c1	104.4	103.2	107.3	4.0	102.8	105.5
CCCCn1c(N)c(N(CC(C)C)C(=O)COC(=O)C2(c3ccccc3)CC2)c(=O)[nH]c1=O	99.4	110.3	109.8	-0.7	100.6	101.3
